{"source": "PubChem BioAssay AID1566", "about": "(Sanford-Burnham Center for Chemical Genomics, 2009)", "note": "“And” between values parts separate entries of the source, which are not always exact repeats. Equal entries are not always repeated. Hit rate of the full screen: of about 290,000 compounds, about 1,800 (0.62%) were called active. Cut-off read from the data, not from the text of the source: active = inhibition above about 50%; inactive = the rest. What follows is part of a selection rich in actives, with near analogues and random picks from the rest.", "data": [{"test": "NOD2 signaling inhibitors, cell-based, luminescence, uHTS, HEK293 (AID 1566)", "settings": "HEK293 NOD2/NF-kB luciferase reporter, at 4 µM, active compounds read high", "values": [{"molecule": "Cc1cc(C(=O)NCc2cccs2)ccc1[N+](=O)[O-]", "inhibition": "0.2% (inactive)"}, {"molecule": "CC1CC(C)CN(C(=O)c2nn(C)c3c2CSc2ccccc2-3)C1", "note": "(stereo unspecified)", "inhibition": "51.5% (active)"}, {"molecule": "O=S(=O)(c1ccccc1)N1CCN(c2cc(-c3ccccc3)nc3ncnn23)CC1", "inhibition": "43.4% (inactive)"}, {"molecule": "Cc1sc2ncnc(N3CCN(Cc4ccccc4)CC3)c2c1-c1ccccc1", "inhibition": "-9.7% (inactive)"}, {"molecule": "CCCC(=O)N1CCN(c2ccc([N+](=O)[O-])cc2Cl)CC1", "inhibition": "-6.8% (inactive)"}, {"molecule": "CCN(CC)C(=O)c1ccc2c(=O)n(Cc3ccc4c(c3)OCO4)c(=S)[nH]c2c1", "inhibition": "10.2% (inactive)"}, {"molecule": "CC1(C)CC(N2CCCC2)=CC(=[N+]2CCCCC2)C1", "inhibition": "33.8% (inactive)"}, {"molecule": "CC(C)[C@H](NC(=O)OC(C)(C)C)C(=O)N/N=C/c1cccc2nccnc12", "inhibition": "10.5% (inactive)"}, {"molecule": "COCCCN=C1NN=C(c2cc(C)n(Cc3ccco3)c2C)CS1", "inhibition": "-60.2% (inactive)"}, {"molecule": "CC(=O)Nc1ccc(OS(=O)(=O)c2ccc(Cl)cc2)cc1", "inhibition": "12.5% (inactive)"}, {"molecule": "COc1ccc(NC(=O)c2cccc(N3C(=O)C4C5C=CC(C6CC56)C4C3=O)c2)cc1", "note": "(stereo unspecified)", "inhibition": "9.4% (inactive)"}, {"molecule": "N/C(=N\\OC(=O)c1cccc(Cl)c1)c1ccccn1", "inhibition": "-99.8% (inactive)"}, {"molecule": "Nn1c(-c2ccc(F)cc2)nc2ccccc2c1=O", "inhibition": "12.9% (inactive)"}, {"molecule": "CN(C)c1ccc(C2N(C(=O)N3CCOCC3)CCN2S(=O)(=O)c2ccccc2)cc1", "note": "(stereo unspecified)", "inhibition": "13.1% (inactive)"}, {"molecule": "COc1ccc2cc3cc(C(=O)NCCC(C)C)oc3nc2c1", "inhibition": "10.4% (inactive)"}, {"molecule": "CCC1c2ccc(C)n2CCN1C(=O)Nc1cc(Cl)ccc1OC", "note": "(stereo unspecified)", "inhibition": "13.8% (inactive)"}, {"molecule": "COc1ccc(-n2cnnc2SCC(=O)c2ccc(S(=O)(=O)N3CCOCC3)cc2)cc1", "inhibition": "2.6% (inactive)"}, {"molecule": "CC(C)N=c1scc(-c2cccs2)n1/N=C/c1ccc(O)c(O)c1O", "inhibition": "-1.3% (inactive)"}, {"molecule": "Cc1ccc(/C=N/NC(=O)CSc2nc3ccccc3c(=O)n2-c2ccccc2C)s1", "inhibition": "-0.2% (inactive)"}, {"molecule": "Cc1cc(C(=O)COC(=O)c2cccnc2Cl)c(C)n1CC1CCCO1", "note": "(stereo unspecified)", "inhibition": "55.8% (active)"}, {"molecule": "CN(C(=O)Cn1nnc2ccccc2c1=O)C1CCCCC1", "inhibition": "6.8% (inactive)"}, {"molecule": "Cc1cc(=O)[nH]c(N/N=C/c2ccc(Cl)c([N+](=O)[O-])c2)n1", "inhibition": "-5.5% (inactive)"}, {"molecule": "Cc1cc2cc(CNC(=S)Nc3ccc(OC(F)F)cc3)ccc2[nH]1", "inhibition": "4.6% (inactive)"}, {"molecule": "CCN(CC)c1ccc(S(=O)(=O)N2CCOCC2)cc1NC(=O)CN1CCN(Cc2ccccc2)CC1", "inhibition": "-7.9% (inactive)"}, {"molecule": "CCN1CCN(C2=C(NS(=O)(=O)c3ccc(Br)cc3)C(=O)c3ccccc3C2=O)CC1", "inhibition": "50.9% (active)"}, {"molecule": "CCOc1cc2c3c(c1)C(C)CC(C)(C)N3C(=O)C2=O", "note": "(stereo unspecified)", "inhibition": "10% (inactive)"}, {"molecule": "COc1ccccc1N1CCN(C(=O)CSc2nnc3c4ccccc4n(CC(=O)O)c3n2)CC1", "inhibition": "9.3% (inactive)"}, {"molecule": "O=C(/C=C\\Nc1ccc2c(c1)OCO2)c1ccccn1", "inhibition": "33.4% (inactive)"}, {"molecule": "Cc1onc(-c2ccccc2)c1C(=O)N1CCOC12CCN(c1cccc(F)n1)CC2", "inhibition": "14.4% (inactive)"}, {"molecule": "Cc1nc2cc(N3CCCCC3)c(NC(=O)c3ccncc3)cc2c(=O)n1Cc1ccccc1", "inhibition": "10.5% (inactive)"}, {"molecule": "COC(=O)c1cccc(Cn2c(Cl)c(/C=N/Nc3ccccc3C)sc2=O)c1", "inhibition": "10.1% (inactive)"}, {"molecule": "CC(C)Cc1nc(N2CCN(C(=O)c3ccco3)CC2)c(C#N)c2c1CCC2", "inhibition": "13.3% (inactive)"}, {"molecule": "C=CCc1cccc(/C=N/NC(=O)CNc2ccccc2)c1O", "inhibition": "17.2% (inactive)"}, {"molecule": "C=CCn1c(C)cc(C(=O)COc2ccc(S(=O)(=O)N3CCCC3)cc2[N+](=O)[O-])c1C", "inhibition": "-1.6% (inactive)"}, {"molecule": "O=C(O)CSc1cc(NS(=O)(=O)c2cccc([N+](=O)[O-])c2)c2ccccc2c1O", "inhibition": "16.9% (inactive)"}, {"molecule": "COc1ccccc1C(C)NCC(=O)Nc1c(F)cccc1F", "note": "(stereo unspecified)", "inhibition": "5.5% (inactive)"}, {"molecule": "CCC(=O)NC(c1ccc(C)cc1)c1ccc2cccnc2c1O", "note": "(stereo unspecified)", "inhibition": "70% (active)"}, {"molecule": "Cc1nc(SCc2cccc(C(=O)O)c2)nc2c1CCCC2", "inhibition": "11% (inactive)"}, {"molecule": "COc1ccc(OCC(=O)Nc2cc(-c3nn(C)c(=O)c4ccccc34)ccc2OC)cc1", "inhibition": "46.6% (inactive)"}, {"molecule": "CCCCCC(=O)N/N=C/c1ccc([N+](=O)[O-])o1", "inhibition": "28.5% (inactive)"}, {"molecule": "CC(C)CC(=O)Nc1cccc(C(C)O)c1", "note": "(stereo unspecified)", "inhibition": "-0.6% (inactive)"}, {"molecule": "Cc1c(CCC(=O)O)c(=O)oc2c(C)c(OCc3cc4c(cc3Cl)OCO4)ccc12", "inhibition": "35% (inactive)"}, {"molecule": "CC(C)(C)OC(=O)N1CCC(c2cc(=O)n3[nH]c(-c4ccc(Cl)cc4)cc3n2)CC1", "inhibition": "8% (inactive)"}, {"molecule": "Cc1ccn2c(NC(=O)c3cccs3)c(-c3ccccc3)nc2c1", "inhibition": "17.5% (inactive)"}, {"molecule": "Cc1cccnc1Nc1ncnc(N)c1[N+](=O)[O-]", "inhibition": "3.6% (inactive)"}, {"molecule": "Cc1ccc(C2=NN(C(=O)CCl)C(c3ccco3)C2)o1", "note": "(stereo unspecified)", "inhibition": "-44.2% (inactive)"}, {"molecule": "COc1ccc(/C=C/C(=O)Oc2ccc(C)cc2)cc1", "inhibition": "7.2% (inactive)"}, {"molecule": "CCc1ccc(NC(=S)N2CCC(NC(=O)c3ccccc3)CC2)cc1", "inhibition": "7.4% (inactive)"}, {"molecule": "O=C1CCCN1CCC1CCN(C(=S)Nc2ccc(F)cc2)CC1", "inhibition": "1.1% (inactive)"}, {"molecule": "Cc1ccc(CNC(=O)c2ccc(NC(=O)C3=CSCCO3)cc2)cc1", "inhibition": "8.2% (inactive)"}, {"molecule": "O=C(/C=C/c1cn(-c2ccccc2)nc1-c1cccnc1)N1CCCC1", "inhibition": "50.2% (active)"}, {"molecule": "O=C1CCCN2N=C(SCC(=O)Nc3cccc(F)c3)SC2=N1", "inhibition": "-16.8% (inactive)"}, {"molecule": "CCOc1cc(/C=C2\\C(=N)N3N=C(C)SC3=NC2=O)ccc1OCCOc1cccc(OC)c1", "inhibition": "7.2% (inactive)"}, {"molecule": "COc1ccc(-n2c(C)cc(C(=O)COC(=O)c3cc(NC(=O)c4cccs4)c(OC)c(OC)c3)c2C)cc1", "inhibition": "12.4% (inactive)"}, {"molecule": "Cc1ncc(CO)c(/C=N/NC(=O)c2ccc(O)cc2)c1O", "inhibition": "-8.9% (inactive)"}, {"molecule": "O=C(CN1C(=O)NC2(CCCC2)C1=O)Nc1ccccc1C(F)(F)F", "inhibition": "18.6% (inactive)"}, {"molecule": "COc1ccccc1C1(O)C(=O)Nc2ccccc21", "note": "(stereo unspecified)", "inhibition": "24.1% (inactive)"}, {"molecule": "O=C(Nc1ccc(O)c(C(=O)O)c1)Oc1ccccc1", "inhibition": "8.6% (inactive)"}, {"molecule": "CC(=O)c1sc(NC(=O)C2(F)C(F)(F)C(F)(F)C(F)(F)C(F)(F)C2(F)F)nc1C", "inhibition": "55.2% (active)"}, {"molecule": "O=c1c2ccccc2c(C=Nc2ccc(S(=O)(=O)N3CCCCC3)cc2)c(O)n1-c1ccc(Cl)cn1", "inhibition": "-6.9% (inactive)"}, {"molecule": "Oc1ccc2ccccc2c1/C=N/Nc1nnc(-c2ncc[nH]2)c2ccccc12", "inhibition": "66.3% (active)"}, {"molecule": "CCCCn1c(=O)c(CCC(=O)OCC(=O)Nc2cccc3ccccc23)nc2ccccc21", "inhibition": "15.7% (inactive)"}, {"molecule": "Cc1ncc(CO)c(/C=N/Nc2cccc(Cl)n2)c1O", "inhibition": "-52.5% (inactive)"}, {"molecule": "C/C(CC(=O)Nc1ccc(Cl)c(Cl)c1)=N\\NC(N)=S", "inhibition": "-15.1% (inactive)"}, {"molecule": "Cc1c(C(=O)N2CCN(c3ccccc3)CC2)sc2ncnc(N3CCN(c4ccccn4)CC3)c12", "inhibition": "39.4% (inactive)"}, {"molecule": "COC(=O)Cc1[nH]n(-c2nc3ccccc3s2)c(=O)c1C(C)=Nc1ccc(Cl)cc1", "inhibition": "6.3% (inactive)"}, {"molecule": "Cc1ccc(CCNC(=O)c2cc(-c3ccncc3)nc3ccc(S(=O)(=O)N4CCOCC4)cc23)cc1", "inhibition": "-13.8% (inactive)"}, {"molecule": "COc1ccc(NC(C)=O)cc1S(=O)(=O)NC(Cc1ccccc1)C(=O)O", "note": "(stereo unspecified)", "inhibition": "-25.7% (inactive)"}, {"molecule": "Cc1ccc(OCC(=O)c2cc(C)n(C3CC3)c2C)c([N+](=O)[O-])n1", "inhibition": "11.3% (inactive)"}, {"molecule": "CC(CC(=O)Nc1nncs1)c1ccccc1", "note": "(stereo unspecified)", "inhibition": "20.2% (inactive)"}, {"molecule": "CC(=O)c1c(C)[nH]c(C(=O)OCC(=O)Nc2ccc(Cl)cc2[N+](=O)[O-])c1C", "inhibition": "51% (active)"}, {"molecule": "Cc1ccc(C(=O)NC(=S)Nc2ccc(N3CCOCC3)cc2)cc1C", "inhibition": "50.7% (active)"}, {"molecule": "COc1ccc(-c2nsc3c(N4CCCCC4C)ncnc23)cc1", "note": "(stereo unspecified)", "inhibition": "86% (active)"}, {"molecule": "COc1ccc(C(=O)NC(=S)Nc2ccc(N3CCOCC3)cc2)cc1Cl", "inhibition": "13.8% (inactive)"}, {"molecule": "CCCCc1ccc(NC(=S)NCCc2ccc(S(N)(=O)=O)cc2)cc1", "inhibition": "24.9% (inactive)"}, {"molecule": "Nc1ncnc2c1ncn2Cc1ccccc1", "inhibition": "6.4% (inactive)"}, {"molecule": "COc1ccc(Cc2nnc(SCc3ccc([N+](=O)[O-])cc3)o2)cc1", "inhibition": "56.9% (active)"}, {"molecule": "Cc1cc(C(=O)COC(=O)c2ccccc2O)c(C)n1Cc1cccs1", "inhibition": "89.6% (active)"}, {"molecule": "COc1cccc(OC)c1C(=O)Nc1ccc(N2CCN(C(=O)c3ccco3)CC2)cc1", "inhibition": "0.8% (inactive)"}, {"molecule": "CC(C)(C)c1ccc(C(=O)NNC(=O)c2cccc(-n3cnnn3)c2)cc1", "inhibition": "13.7% (inactive)"}, {"molecule": "CCOc1ccccc1C(=O)NC(C(=O)NCc1ccccc1OC)C(C)C", "note": "(stereo unspecified)", "inhibition": "2.5% (inactive)"}, {"molecule": "CCC1(CC)NC(=O)N(CC(=O)NC(=O)NCc2ccccc2)C1=O", "inhibition": "-0.6% (inactive)"}, {"molecule": "CCOC(=O)c1c(-c2ccccc2)csc1NC(=O)CSc1nnnn1C", "inhibition": "12.2% (inactive)"}, {"molecule": "CCOC(=O)Cc1nnc2c(Nc3ccc(Cl)cc3)nc3nonc3n12", "inhibition": "14.5% (inactive)"}, {"molecule": "Cc1ccc(NC(=O)c2cc3ccccc3o2)cc1S(=O)(=O)N(C)C", "inhibition": "-98.2% (inactive)"}, {"molecule": "CC(=O)c1c(C)[nH]c(C(=O)Nc2nc(C)cs2)c1C", "inhibition": "-21.9% (inactive)"}, {"molecule": "CC1(C)CC(N2CCCCC2)=CC(=[N+]2CCCCC2)C1", "inhibition": "44.9% (inactive)"}, {"molecule": "Nc1ccc(S(=O)(=O)O)cn1", "inhibition": "7.7% (inactive) and 2.4% (inactive)"}, {"molecule": "CN(C)C(=O)C(OC(=O)c1ccc2c(c1)CCCC2)c1ccccc1", "note": "(stereo unspecified)", "inhibition": "90.9% (active)"}, {"molecule": "Cc1ccc(S(=O)(=O)Nc2ccccc2C(=O)N2CCN(C)CC2)cc1", "inhibition": "4% (inactive)"}, {"molecule": "O=C(Cc1c(Cl)cccc1Cl)Nc1ccncc1Cl", "inhibition": "13.2% (inactive)"}, {"molecule": "CCOc1cc(/C=N/NC(=O)c2cc(C3CC3)[nH]n2)ccc1O", "inhibition": "-2.8% (inactive)"}, {"molecule": "COc1ccccc1/C=C/C(C)=O", "inhibition": "-13.4% (inactive)"}, {"molecule": "O=C(N/N=C/c1cccc(O)c1)c1ccc(COc2ccc3c(c2)CCC3)o1", "inhibition": "-30.7% (inactive)"}, {"molecule": "Cc1ccc(S(=O)(=O)Nc2nnc(C(C)(C)C)s2)cc1", "inhibition": "20.9% (inactive)"}, {"molecule": "CCCCc1c(C)c(C#N)c2nc3ccccc3n2c1Cl", "inhibition": "-34.2% (inactive)"}]}]}
